Assay outcomes from PubChem BioAssay.
This is a sample that favours compounds with a hit; in the whole collection about 9.7% have one here.
M1 antag: antagonists of rat M1 muscarinic receptor; 3.4% of 64,000 active; B-score at 10 µM; AID 628; CHO-M1 cells, Fluo-4 calcium, ACh EC80 antagonist mode; hits give low values; P08482;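 active means calcium fluorescence response, raw or row-and-column corrected B-score, differing from the plate sample mean either way at a set confidence level, mostly lower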
M1 agonist: M1 muscarinic receptor agonism; CHO-M1 cells, Fluo-4 calcium fluorescence, agonist mode; hits give high values; B-score at 10 µM; 3% of 64,000 active;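 active means fluorescence rise, raw or as B-score row- and column-corrected plate score, outside the 99.7% band of its plate's samples, either direction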
BAP1 inh: blocks human BAP1 ubiquitin-AMC hydrolysis; Q92560; recombinant BAP1, Ub-AMC hydrolysis fluorescence kinetic; hits give low values; calls only at 20 µM; 0.48% of 72,000 active; AID 436;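 active means activity remaining at or below 50% of control, provided the compound also passes the data quality filters; inactive means the rest, including low values that fail the filters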;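 further: 100% = DMSO wells rate and 0% = substrate alone blank rate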
Target sequence (Q92560 whole entry, looked up): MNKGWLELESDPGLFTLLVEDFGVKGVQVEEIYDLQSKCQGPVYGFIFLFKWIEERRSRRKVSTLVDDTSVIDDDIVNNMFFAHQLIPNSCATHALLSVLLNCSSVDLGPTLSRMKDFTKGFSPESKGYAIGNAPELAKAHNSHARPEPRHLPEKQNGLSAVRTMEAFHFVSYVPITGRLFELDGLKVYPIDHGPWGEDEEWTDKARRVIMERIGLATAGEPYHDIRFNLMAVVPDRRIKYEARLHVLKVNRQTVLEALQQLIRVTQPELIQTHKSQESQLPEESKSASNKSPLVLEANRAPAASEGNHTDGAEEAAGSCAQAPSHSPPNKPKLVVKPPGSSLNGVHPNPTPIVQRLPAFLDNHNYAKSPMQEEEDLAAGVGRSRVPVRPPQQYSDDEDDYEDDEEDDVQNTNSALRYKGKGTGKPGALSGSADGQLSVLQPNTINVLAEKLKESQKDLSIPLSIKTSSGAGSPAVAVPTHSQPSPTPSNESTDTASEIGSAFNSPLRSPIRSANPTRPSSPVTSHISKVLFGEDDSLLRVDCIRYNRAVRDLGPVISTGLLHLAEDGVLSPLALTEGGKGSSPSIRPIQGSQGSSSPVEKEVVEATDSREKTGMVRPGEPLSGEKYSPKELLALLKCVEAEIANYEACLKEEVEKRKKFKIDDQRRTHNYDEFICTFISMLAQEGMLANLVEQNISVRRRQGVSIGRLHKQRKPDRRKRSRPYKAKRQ
Fluor 339 460: intrinsic fluorescence of library compounds, ex339/em460 – biochemical, MLSMR library, data from DPM-DC assay, artefact control, profiling panel; compound autofluorescence, ex339/em460 nm, NADH buffer; hits give high values; 1 = no-compound wells, NADH background; fluorescence fold increase at 10 µM; 5.5% of 65,000 active; AID 709;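 active means at 10 µM, mean starting fluorescence two-fold or more over control wells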;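 further: signal is the first read of a kinetic run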
WNV protease inh: blocks West Nile virus NS2B-NS3 protease activity. P06935. WNV NS2B-NS3 protease, fluorogenic substrate Ex360/Em465; hits give low values. z-score (no concentration beside the values). 0.18% of 65,000 active. AID 577; in the data active means z-score below about -3
A340 absorber: compounds absorbing at 340 nm; compound absorbance at 340 nm, fold over control; fold change at 10 µM; 65,000 tested, under 10 active; AID 708;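 active means at 10 µM dose, initial 340 nm absorbance at least 2 fold that of control wells; inactive means change under 2 fold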;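 further: initial absorbance extrapolated from kinetic A340 decline of NADH oxidation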
M1 antag confirm: M1 muscarinic receptor (rat) antagonism, confirmed; shares compounds with M1 antag; CHO-M1 cells, Fluo-4 calcium, ACh EC80 antagonism; hits give low values; calcium response (max-min fluorescence) at 10 µM; 43% of 1,700 active; AID 677;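 active means calcium response below the same-plate mean of wells given acetylcholine alone at its 80%-effect dose, minus 3 SD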;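 further: raw fluorescence intensity difference in arbitrary instrument units and not normalized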
mGluR4 antag: mGluR4 (human) activity, M1 antagonist secondary assay; fluorescence response (max-min) at 10 µM; AID 678; 0.9% of 1,700 active; shares compounds with M1 antag; CHO-mGluR4 calcium flux, Fluo-4 fluorescence, glutamate EC80; hits give low values;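 active means fluorescence response below the plate's average for near-maximal glutamate wells, less 3 SD of those wells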;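 further: raw unnormalized fluorescence span taken in the window right after glutamate addition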
* marks the source's active call; other numbers are inactive results; i = inactive; . = not tested or not shown.

SMILES | M1 antag | M1 agonist | BAP1 inh | Fluor 339 460 | WNV protease inh | A340 absorber | M1 antag confirm | mGluR4 antag
COC(=O)Nc1ccc2c(c1)N(C(=O)CCN1CCOCC1)c1ccccc1S2 | -5.2* | -0.29 | i | 1.1 | 1.6 | 0.99 | 495* | 248
O=c1[nH]c2ccccc2nc1-c1cc(Br)ccc1NCc1ccccc1 | . | . | i | . | . | . | . | .
O=C(Cn1cc(/C=N/O)c2ccccc21)N1CCOCC1 | -2.2* | -0.67 | i | 1.1 | 1.5 | 1 | 669 | 264
O=C(CC(Sc1cccs1)c1cccc([N+](=O)[O-])c1)c1ccccc1 (stereo not given) | . | . | i | . | . | . | . | .
O=c1oc2ccccc2cc1-c1nnc(Nc2ccc(Br)cc2)s1 | . | . | i | . | . | . | . | .
COc1ccc(C(=O)N2c3ccccc3C(N(C(C)=O)c3ccccc3)CC2C)cc1 (stereo not given) | . | . | i | . | . | . | . | .
O=C(NCCCN1CCc2ccccc2C1)C1CCN(c2nnc(-n3cccc3)s2)CC1 | -2.9* | -0.096 | i | 1.1 | -0.86 | 1.1 | 337* | 209
Cc1cc(C)n(S(=O)(=O)c2ccc(C(C)(C)C)cc2)n1 | -8.7* | -0.11 | i | 1.1 | 0.51 | 0.98 | 20* | 246
COc1nc(NS(=O)(=O)c2ccc(C)cc2)nc(C)c1Br | . | . | i | . | . | . | . | .
COc1cccc(CC(=O)NCC2COc3ccccc3O2)c1OC (stereo not given) | -12* | 0.34 | i | 1 | 0.03 | 0.98 | 701 | 230
CC(=O)c1cc(C)ccc1OC(=O)c1cccc2nc(C)oc12 | -4.2* | -0.31 | i | 1.1 | -0.61 | 0.98 | 666 | 250
O=C(NC1CCCCC1)c1sc(=S)n2c1[nH]c(=O)c1ccccc12 | -1.8* | 2.6 | i | 1.1 | -0.39 | 1 | 529 | 243
O=C(NC1CC2CCC(C1)N2C(=O)NCc1ccccc1)C1CC1 (stereo not given) | -2.2* | 0.03 | i | 1.1 | -0.3 | 0.93 | 419* | 241
O=S(=O)(c1ccc(NCC2CCCCC2)nc1)N1CCOCC1 | -4.3* | 0.66 | i | 1.2 | -0.8 | 1 | 554* | 205
CC1=C(C(=O)Nc2cccc(C)c2C)C(c2ccc(C)cc2)NC(=S)N1 (stereo not given) | . | . | i | . | . | . | . | .
Cc1nc2c(o1)CCc1ccccc1C2N1CCN(C)CC1 (stereo not given) | -15* | -0.62 | i | 1.1 | 0.3 | 1 | 20* | 254
COc1ccc(N2CCN(C(CNC(=O)C3CCCCC3)c3cccnc3)CC2)cc1 (stereo not given) | -2.9* | -1.3 | i | 1.1 | 0.76 | 1 | 634 | 244
CCc1nnc(NCC(=O)N2CCc3ccccc32)s1 | -4.8* | 0.59 | i | 1 | -0.64 | 1 | 605 | 254
COc1ccc(-c2[nH]ncc2-c2cnn(-c3ccccc3)c2)c(O)c1 | -3.3* | 0.38 | . | 1.1 | -0.64 | 1 | 553 | 202
CCOC(=O)Cn1c(C)nc2c(C(=O)OCC)sc(C)c2c1=O | 0.05 | -1.2 | i | 1.6 | -0.31 | 1.1 | . | .
Clc1ccc2nc(Cl)cc(-c3ccccc3)c2c1 | . | . | i | . | . | . | . | .
COC(=O)CSC1=C(C#N)C(c2ccc(F)cc2)CC(=O)N1 (stereo not given) | -2.2* | -0.88 | i | 1 | 0.19 | 0.99 | 632 | 197
Cc1ccc(NC(=O)CCCCCN2C(=O)c3ccccc3C2=O)c(C)c1 | . | . | i | . | . | . | . | .
c1csc(-c2nn3c(Cn4cnc5ccccc54)nnc3s2)c1 | 0.11 | 0.0017 | i | 1.2 | 0.3 | 1.1 | . | .
O=C(Nc1sccc1C(=O)N1CCOCC1)c1cccnc1 | -5.1* | -0.14 | i | 1.1 | -0.88 | 1.1 | 623 | 245
O=C(CN(C(=O)CNS(=O)(=O)c1ccccc1)C1CCCC1)NCC1CCCO1 (stereo not given) | 0.66 | -0.14 | i | 1.1 | -0.5 | 1 | . | .
CC1=CC(=C2C(=O)c3ccccc3C2=O)C=C(C)O1 | -1.1* | 0.093 | i | 1 | -0.43 | 1.1 | 546 | 204
